Assay results as given in PubChem BioAssay (Tox21).
Results filed as inconclusive are left out. Calls of active or inactive are those of the source. Unless noted, calls come from the whole dose curve; as a rule, active = well fitted curve in the direction sought with a large enough effect in the repeat runs; inconclusive = weak or mixed curves; inactive = no such curve, though single readings can be large; an effect the other way counts as inactive or inconclusive.

Key:
[1] = qHTS assay to identify small molecule agonists of the RXR signaling pathway - cell viability counter screen (AID 1159529);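 note: HEK 293T cells carrying an RXR-alpha UAS beta-lactamase reporter; series mostly up to about 77 µM; nearly all actives have a fitted effect of over 50% in size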
In short: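 Steps: seed RXR-alpha-UAS-bla HEK 293T cells in assay medium containing 2% charcoal-stripped FBS; incubate 5 hr; add compounds in DMSO; incubate 16 hr at 37 C; after the bla read, add CellTiter-Glo and read luminescence at 30 min.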

[2] = qHTS assay to identify small molecule antagonists of the retinoid acid receptor (RAR) signaling pathway - cell viability counter screen (AID 1159551); note: nearly all actives have a fitted effect of over 35% in size
In short: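 Viability of C3RL4 cells is quantified from ATP by luminescence after 6 h treatment at 37 C with compounds and 1 uM retinol.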

[3] = qHTS assay to identify small molecule antagonists of the retinoic acid receptor (RAR) signaling pathway (AID 1159552; note: nearly all actives have a fitted effect of over 50% in size)
In short: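 Retinol at 1 uM final stimulated RARE-luciferase expression in C3RL4 cells exposed to test compounds for 6 hr at 37 C. Reduced luminescence, read 30 min after detection reagent, indicated pathway antagonism.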

[4] = qHTS assay to identify small molecule agonists of the retinoic acid receptor (RAR) signaling pathway (AID 1159553); note: potency is the fitted concentration of half-maximal effect
In short: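 Compounds dissolved in DMSO were pinned onto C3RL4 cells seeded the previous day, and plates were held 6 hr at 37 C. RARE-driven luciferase output was then read by luminescence.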

[5] = qHTS assay to identify small molecule antagonists of the estrogen related receptor (ERR) signaling pathway from Tox21 library - cell viability counter screen (AID 1224834); note: nearly all actives have a fitted effect of over 30% in size; note: potency is the fitted concentration of half-maximal effect
In short: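 In this quantitative HTS format, ERR cells receive compounds in DMSO and are incubated for 17.5 h at 37 C. Live-cell protease activity is then detected with CellTiter-Fluor.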

[6] = molecular target: Luciferin 4-monooxygenase (Photinus pyralis) (UniProt P08659); experiment: qHTS assay to identify small molecule inhibitors of firefly luciferase (AID 1224835); note: nearly all actives have a fitted effect of over 25% in size; note: potency is the fitted concentration of half-maximal effect
In short: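 Quantitative HTS format; KM concentrations of both substrates. Purified P. pyralis FLuc activity quantified from luminescence images.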

[7] = qHTS assay to identify small molecule agonists of the constitutive androstane receptor (CAR) signaling pathway - cell viability counter screen (AID 1224836); note: series mostly up to about 92 µM; nearly all actives have a fitted effect of over 45% in size
In short: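 Cells were seeded and incubated 4 hrs. Compounds were added across 15 concentrations together with PK11195 at 0.75 uM final. Plates were incubated 23 hrs at 37 C. CellTiter-Fluor was added and fluorescence measured.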

[8] = qHTS assay to identify small molecule antagonists of the constitutive androstane receptor (CAR) signaling pathway - cell viability counter screen (AID 1224837); note: series mostly up to about 92 µM; nearly all actives have a fitted effect of over 45% in size
In short: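 In quantitative HTS format, compounds at 15 concentrations were applied to HepG2 cells double-transfected with hCAR and CYP2B6-2.2kb under 50 nM CITCO stimulation; live-cell protease activity was read after 23 hr via CellTiter-Fluor.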

[9] = molecular target: Nuclear receptor subfamily 1 group I member 3 (Homo sapiens) (UniProt Q14994); experiment: qHTS assay to identify small molecule antagonists of the constitutive androstane receptor (CAR) signaling pathway (AID 1224838); note: nearly all actives have a fitted effect of over 40% in size; note: potency is the fitted concentration of half-maximal effect
In short: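 CITCO-stimulated (50 nM final) HepG2 cells stably transfected with hCAR and CYP2B6-2.2kb luciferase were exposed to compounds at 15 concentrations for 24 h at 37 C/5% CO2. A luciferase reagent was added and luminescence recorded after 30 min.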

[10] = molecular target: Nuclear receptor subfamily 1 group I member 3 (Homo sapiens) (UniProt Q14994); experiment: qHTS assay to identify small molecule agonists of the constitutive androstane receptor (CAR) signaling pathway (AID 1224839); note: nearly all actives have a fitted effect of over 15% in size; note: potency is the fitted concentration of half-maximal effect;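 for activation: HepG2 cells stably carrying human CAR and a CYP2B6 luciferase reporter; series mostly up to about 92 µM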
In short: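 Cells were plated and incubated 4 hrs, then dosed with compounds at 15 concentrations. PK11195 was added to 0.75 uM final. After 24 hrs at 37 C, luciferase luminescence was measured.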

[11] = qHTS assay to identify small molecule antagonists of the estrogen related receptor signaling pathway with the pleiotropic PPARgamma coactivator (PGC) from Tox21 10K library - cell viability counter screen (AID 1224840; active = well fitted cell-killing curve with a large enough effect in the repeat runs, not every such curve was filed as active; note: nearly all actives have a fitted effect of over 40% in size)
In short: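 Viability counter screen, PGC/ERR cells: 17.5 h compound exposure at 37 C, CellTiter-Fluor fluorescence endpoint.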

[12] = qHTS assay to identify small molecule antagonists of the estrogen related receptor signaling pathway with the pleiotropic PPARgamma coactivator (PGC) from Tox21 10K library (AID 1224841; call rule not given here; note: series mostly up to about 92 µM; actives are mostly falling curves and most rising ones were filed inactive; nearly all actives have a fitted effect of over 50% in size)
In short: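 In the PGC/ERR line, DMSO solutions of test chemicals are pin-delivered to 2,000 cells/well six hours after dispensing. Following eighteen hours' incubation, One-Glo reagent is added and luminescence recorded.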

[13] = qHTS assay to identify small molecule agonists of the estrogen related receptor signaling pathway with the pleiotropic PPARgamma coactivator (PGC) from Tox21 10K library (AID 1224842); note: nearly all actives have a fitted effect of over 15% in size; note: potency is the fitted concentration of half-maximal effect
In short: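 PGC/ERR reporter cells (NTP line) were seeded 2,000 per well, rested 6 h at 37 C/5% CO2, then pin-dosed with compounds in DMSO for 18 h at 37 C; luciferase read by One-Glo luminescence after 30 min at room temperature.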

[14] = molecular target: Retinoic acid receptor RXR-alpha (Homo sapiens) (UniProt P19793); experiment: qHTS assay to identify small molecule agonists of the RXR signaling pathway (AID 1159527; calls by dose curve; note: nearly all actives have a fitted effect of over 35% in size)
In short: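 Cells plated at 2,000/well, rested 5 hr at 37 C, pin-dosed with DMSO compound solutions, incubated 16 hr, then loaded with B/G FRET substrate for 2 hr at RT before dual-emission fluorescence reading.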

[15] = qHTS assay to identify small molecule antagonists of the estrogen related receptor (ERR) signaling pathway - cell viability counter screen (AID 1224818); note: series mostly up to about 46 µM
In short: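 Cytotoxicity check run alongside the ERR antagonist screen: cells exposed to test compounds 17.5 h at 37 C, viability taken as CellTiter-Fluor fluorescence intensity.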

[16] = qHTS assay to identify small molecule antagonists of the estrogen related receptor signaling pathway with the pleiotropic PPARgamma coactivator (PGC) cell viability counter screen (AID 1224822; note: series mostly up to about 46 µM)
In short: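 Viable cell signal (CellTiter-Fluor, 30 min, 37 C/5% CO2) was measured in PGC/ERR cells after a 17.5 h compound incubation.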

[17] = qHTS assay to identify small molecule antagonists of the estrogen related receptor (ERR) signaling pathway (AID 1224819;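 note: luminescence from an ERR-driven luciferase reporter measured with One-Glo reagent; series mostly up to about 46 µM; nearly all actives have a fitted effect of over 50% in size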)
In short: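 ERR reporter cells were plated at 2,000 cells/well and left 6 h at 37 C/5% CO2 before pin-tool transfer of compounds in DMSO. After 18 h at 37 C, One-Glo was added and luminescence was read 30 min later at room temperature.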

[18] = qHTS assay to identify small molecule agonists of the estrogen related receptor (ERR) signaling pathway (AID 1224820)
In short: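 Following a 6 h settling period, 2,000 ERR cells per well receive DMSO-dissolved compounds by pin tool and incubate 18 h at 37 C; agonist activity is scored from One-Glo luminescence read 30 min post-addition.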

[19] = tested on: estrogen-related receptor alpha (ERRalpha) with PGC-1alpha coactivator, human; experiment: qHTS assay to identify small molecule antagonists of the estrogen related receptor signaling pathway with the pleiotropic PPARgamma coactivator (PGC) (AID 1224821; calls by dose curve)
In short: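 Screening used NTP's PGC/ERR cells, dosed via pin tool with compound in DMSO alongside positive and negative controls. After 18 h at 37 C, One-Glo reagent sat 30 min at room temperature before luminescence detection.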

[20] = qHTS assay to identify small molecule agonists of the estrogen related receptor signaling pathway with the pleiotropic PPARgamma coactivator (PGC) (AID 1224823)
In short: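 In this quantitative high-throughput screen, an 18 h, 37 C treatment of PGC/ERR cells with compounds in DMSO preceded a One-Glo luminescence read taken after 30 min at room temperature.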
% is set by controls: 0 for no effect and ±100 for the full control effect.

Luciferin 4-monooxygenase (Photinus pyralis), sequence (P08659 whole entry, looked up): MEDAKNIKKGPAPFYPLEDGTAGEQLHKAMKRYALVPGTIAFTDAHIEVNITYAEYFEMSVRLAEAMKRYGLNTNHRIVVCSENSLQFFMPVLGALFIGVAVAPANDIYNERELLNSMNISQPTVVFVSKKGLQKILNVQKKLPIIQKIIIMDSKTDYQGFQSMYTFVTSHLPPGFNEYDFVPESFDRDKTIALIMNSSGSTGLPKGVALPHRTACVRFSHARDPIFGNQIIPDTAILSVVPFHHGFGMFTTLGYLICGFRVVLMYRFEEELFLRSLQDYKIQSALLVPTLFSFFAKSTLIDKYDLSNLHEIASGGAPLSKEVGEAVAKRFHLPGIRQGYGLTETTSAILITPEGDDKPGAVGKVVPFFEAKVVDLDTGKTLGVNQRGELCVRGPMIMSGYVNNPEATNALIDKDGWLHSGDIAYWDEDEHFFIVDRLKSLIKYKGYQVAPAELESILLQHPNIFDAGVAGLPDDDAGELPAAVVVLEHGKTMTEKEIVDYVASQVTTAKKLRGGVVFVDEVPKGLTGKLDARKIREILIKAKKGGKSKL
Retinoic acid receptor RXR-alpha (Homo sapiens), sequence (P19793 whole entry, looked up): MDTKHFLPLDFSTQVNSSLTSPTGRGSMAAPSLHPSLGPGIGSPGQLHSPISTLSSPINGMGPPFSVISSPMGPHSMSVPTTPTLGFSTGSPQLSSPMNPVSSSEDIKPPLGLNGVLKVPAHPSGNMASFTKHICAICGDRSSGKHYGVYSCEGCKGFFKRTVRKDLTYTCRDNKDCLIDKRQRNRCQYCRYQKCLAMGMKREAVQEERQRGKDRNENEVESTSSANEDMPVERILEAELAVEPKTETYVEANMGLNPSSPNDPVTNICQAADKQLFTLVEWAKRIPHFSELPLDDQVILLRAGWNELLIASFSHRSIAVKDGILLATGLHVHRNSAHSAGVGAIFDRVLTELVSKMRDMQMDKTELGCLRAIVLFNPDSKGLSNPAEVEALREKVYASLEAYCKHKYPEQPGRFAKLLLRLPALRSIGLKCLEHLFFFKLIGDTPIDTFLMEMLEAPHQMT
Nuclear receptor subfamily 1 group I member 3 (Homo sapiens), sequence (Q14994 whole entry, looked up): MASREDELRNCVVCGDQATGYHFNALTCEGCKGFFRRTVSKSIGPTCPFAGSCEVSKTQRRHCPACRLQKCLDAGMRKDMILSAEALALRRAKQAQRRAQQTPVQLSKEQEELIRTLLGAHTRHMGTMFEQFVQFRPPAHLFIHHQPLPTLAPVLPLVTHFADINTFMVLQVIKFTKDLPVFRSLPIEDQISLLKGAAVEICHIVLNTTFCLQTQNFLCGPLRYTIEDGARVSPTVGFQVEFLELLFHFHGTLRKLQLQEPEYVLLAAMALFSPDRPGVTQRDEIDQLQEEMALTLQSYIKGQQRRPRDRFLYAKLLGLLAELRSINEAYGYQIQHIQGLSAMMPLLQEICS

CC(C)(O)c1ccccc1
inactive: Potency [1] | outcome [2] | Potency [3] | Potency [4] | Potency [5] | Potency [6] | outcome [7] | outcome [8] | Potency [9] | Potency [10] | outcome [11] | Potency [12] | Potency [13]

CCCCCCCCC=O
inactive: Potency [14] | outcome [2] | Potency [5] | Potency [6] | outcome [7] | Potency [9] | Potency [10] | outcome [11] | Potency [12] | Potency [13]

CC(C)(C)C(=O)/C=C/c1ccc(Cl)cc1
inactive: Potency [1] | outcome [2] | Potency [3] | Potency [4] | Potency [5] | outcome [7] | outcome [8] | Potency [9] | Potency [10] | outcome [11] | Potency [12] | Potency [13]
active: Potency [6] 25.2 µM

OCc1ccccn1
inactive: Potency [14] | outcome [2] | Potency [5] | Potency [6] | outcome [7] | outcome [8] | outcome [11] | Potency [12] | Potency [13]

O=C1CC2(CCCC2)CC(=O)N1
inactive: Potency [1] | outcome [2] | Potency [3] | Potency [4] | Potency [5] | Potency [6] | outcome [7] | outcome [8] | Potency [9] | Potency [10] | outcome [11]

CCO[Si](CCCN=C=O)(OCC)OCC
inactive: Potency [1] | outcome [2] | Potency [3] | Potency [4] | Potency [5] | Potency [6] | outcome [7] | outcome [8] | Potency [9] | Potency [10] | outcome [11] | Potency [12] | Potency [13]

COC(=O)C1=C(C)NC(C)=C(C(=O)OCC(C)=O)C1c1ccccc1[N+](=O)[O-] (stereo not given)
inactive: Potency [14] | outcome [2] | Potency [3] | Potency [4] | Potency [5] | Potency [6] | outcome [7] | outcome [8] | Potency [9] | Potency [10] | outcome [11] | Potency [12] | Potency [13]

C=C(C)[C@H]1CC=C(C)CC1
inactive: Potency [14] | Potency [1] | Potency [5] | Potency [6] | outcome [7] | Potency [10] | outcome [11]

NC(=O)c1ncn([C@@H]2O[C@H](CO)[C@@H](O)[C@H]2O)c1O
inactive: Potency [1] | outcome [2] | Potency [3] | Potency [4] | outcome [15] | outcome [16] | Potency [5] | Potency [6] | outcome [7] | outcome [8] | Potency [10] | outcome [11]

Cn1ccc2cc3c(cc21)CCN3C(=O)Nc1cccnc1
active: Potency [4] 2.31 µM | Potency [6] 3.79 µM | Potency [10] 1.64 µM
inactive: activation [14] 14.3% [at 15.8 µM] | activity change, negative = cytotoxicity [2] -1.31% [at 19 µM] | activity, negative = inhibition [3] 169% [at 19 µM] | outcome [15] | outcome [16] | viability change, negative = cytotoxic [7] -0.1% [at 19 µM] | activity change, negative = cytotoxicity [8] -15.3% [at 19 µM] | activity, negative = inhibition [9] 213% [at 19 µM] | viability change, negative = cytotoxic [11] -15.1% [at 19 µM]

c1ccc(SCCSc2ccccc2)cc1
inactive: Potency [1] | outcome [2] | Potency [3] | Potency [5] | outcome [7] | outcome [8] | Potency [9] | outcome [11] | Potency [12]
active: Potency [4] 6.06 µM | Potency [6] 7.9 µM | Potency [10] 17.1 µM | Potency [13] 5.4 µM

C[C@H]1O[C@@H](n2cc(F)c(=O)[nH]c2=O)[C@H](O)[C@@H]1O
inactive: Potency [1] | outcome [2] | Potency [3] | Potency [4] | outcome [15] | outcome [17] | outcome [18] | outcome [19] | outcome [16] | outcome [20] | Potency [5] | Potency [6] | outcome [7] | outcome [8] | Potency [10] | outcome [11] | Potency [12] | Potency [13]

CN(C)C(=O)C(CCN1CCC(O)(c2ccc(Cl)cc2)CC1)(c1ccccc1)c1ccccc1
inactive: Potency [1] | outcome [2] | Potency [3] | Potency [4] | outcome [15] | outcome [18] | outcome [16] | outcome [20] | Potency [6] | Potency [12] | Potency [13]
active: Potency [5] 26.6 µM

CCCCN(CCO)CCO
inactive: Potency [14] | outcome [2] | Potency [5] | Potency [6] | outcome [7] | outcome [8] | Potency [10] | outcome [11] | Potency [12] | Potency [13]

Cc1c(C)n(CCN(C)C)c2ccc(C(=O)OCCN(C)C)cc12
active: Potency [9] 29.8 µM
inactive: Potency [14] | outcome [2] | Potency [3] | Potency [4] | Potency [5] | Potency [6] | Potency [10] | Potency [13]

O=C(O)/C=C/c1ccc(Cn2ccnc2)cc1
inactive: Potency [14] | outcome [2] | Potency [5] | Potency [6] | outcome [7] | outcome [8] | outcome [11]

OCCCCCCO
inactive: Potency [14] | outcome [2] | Potency [3] | Potency [4] | Potency [5] | Potency [6] | outcome [7] | outcome [8] | Potency [9] | Potency [10] | outcome [11]

COC(=O)c1ccc(C(=O)OC)c(C(=O)OC)c1
inactive: Potency [14] | outcome [2] | Potency [3] | Potency [4] | Potency [5] | outcome [7] | outcome [8] | Potency [9] | Potency [10] | outcome [11] | Potency [12] | Potency [13]

COc1ccc(NC(C)=O)cc1
inactive: Potency [14] | outcome [2] | Potency [3] | Potency [4] | Potency [5] | Potency [6] | outcome [7] | outcome [8] | outcome [11]

CCCCCC[C@@H](CCC)C(=O)O
inactive: Potency [14] | outcome [2] | Potency [3] | Potency [4] | Potency [5] | Potency [6] | outcome [7] | outcome [8] | Potency [9] | Potency [10] | outcome [11] | Potency [12] | Potency [13]

CC1=CC(=O)CCC1
inactive: Potency [14] | outcome [2] | Potency [3] | Potency [4] | Potency [5] | Potency [6] | outcome [7] | outcome [8] | Potency [9] | Potency [10] | outcome [11]

CCCOc1ccccc1-c1nc2n[nH]nc2c(=O)[nH]1
inactive: Potency [1] | outcome [2] | Potency [3] | Potency [4] | outcome [15] | outcome [16] | Potency [5] | Potency [6] | outcome [7] | Potency [9] | Potency [10] | outcome [11]
